About 83,000 compounds went through this panel and 20% of them were active in at least one assay; those are over-represented in the sample as a whole.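 Percent growth is the endpoint: 0 to 100 indicates growth inhibition (40 means 60% inhibition), 0 means no net growth, and negative values indicate cell death.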 A number with no mark means an inactive call. Active and inactive are the calls of the source. The calls were made as follows: active = growth percent below 10; inactive = the rest.

Data on seven molecules can be found in PubChem BioAssay (NCI).

Common to all, as to assay: NCI-60 one-dose screen, 48 h (100 = growth as untreated, 0 = no growth, -100 = all killed)
In one test the test system is HCT-15 colon. As to conditions: 10 µM unless noted.
Another test has as its system HT29 colon. As to conditions: 10 µM unless noted.
In the next test the test system is SNB-75 CNS. The following applies: 10 µM unless noted.
The test system of a further test is SNB-19 CNS. The following applies: 10 µM unless noted.
For the next test, the system named is PC-3 prostate. The following applies: 10 µM unless noted.
For a further test, the system named is SK-MEL-5 melanoma. The following applies: 10 µM unless noted.
For another test, the system named is UACC-62 melanoma. The following applies: 10 µM unless noted.
For the next test, the system named is LOX IMVI melanoma. The following applies: 10 µM unless noted.
A further test deals with SK-MEL-28 melanoma. The following applies: 10 µM unless noted.
In a further test the test system is SK-MEL-2 melanoma. As to conditions: 10 µM unless noted.
The next test relates to EKVX NSCLC. As to conditions: 10 µM.
Another test deals with SN12C renal. The following applies: 10 µM unless noted.
Another test deals with UO-31 renal. As to conditions: 10 µM unless noted.
In another test the test system is TK-10 renal. As to conditions: 10 µM unless noted.
For a further test, the system named is ACHN renal. The following applies: 10 µM unless noted.
In the next test the test system is CAKI-1 renal. The following applies: 10 µM unless noted.
The next test deals with A498 renal. The following applies: 10 µM unless noted.
For the next test, the system named is CCRF-CEM leukemia. As to conditions: 10 µM.
In the next test the test system is MOLT-4 leukemia. As to conditions: 10 µM unless noted.
A further test relates to U251 CNS. As to conditions: 10 µM unless noted.

Turning to `COc1cc2ncnc(Nc3ccc4c(cnn4C(=O)Nc4ccccc4)c3)c2cc1OC`, the growth in the test on HCT-15 colon was 83.2%; in the test with HT29 colon, 51.1%; in the test on SNB-75 CNS it was 114%; in the test with SNB-19 CNS it was 95.4%; in the test with PC-3 prostate, 98.9%; with SK-MEL-5 melanoma it was 90.9%. Further, the growth in the test with UACC-62 melanoma was 114%; in the test with LOX IMVI melanoma it was 93.2%; in the test with SK-MEL-28 melanoma, 77.3%; in the test on SK-MEL-2 melanoma, 103%; in the test on EKVX NSCLC it was 85.2%; in the test with SN12C renal it was 82.1%. Further, the growth with UO-31 renal is 65.3%; with TK-10 renal it was 72.3%; in the test with ACHN renal, 94.2%; in the test with CAKI-1 renal, 76.9%; in the test on A498 renal, 65.1%; with CCRF-CEM leukemia, 31.6%. The growth in the test on MOLT-4 leukemia is 80.8%.
On to `COc1cc(-c2cc3cnccc3c3nc(N)c4ccncc4c23)cc(OC)c1OC`, for which the growth was 38.5% with HCT-15 colon; 47.6% in the test on HT29 colon; -2.5% (active) in the test on SNB-75 CNS; 53.3% with SNB-19 CNS; 37.3% in the test on PC-3 prostate; 44.6% with SK-MEL-5 melanoma. The growth in the test with UACC-62 melanoma was 41.6%; in the test on LOX IMVI melanoma it was 36.1%; with SK-MEL-28 melanoma it was 75.3%; with SK-MEL-2 melanoma it was 70.1%; in the test on EKVX NSCLC, 55.3%; in the test on SN12C renal, 40.7%. The growth in the test with UO-31 renal was 11.9%; in the test with TK-10 renal it was 22.6%; in the test with A498 renal it was -16.8% (active); in the test on CCRF-CEM leukemia, 36.5%; in the test on MOLT-4 leukemia, 32.9%.
Take `COC(=O)c1cc(=O)nc(N/N=C/c2ccccc2O)s1`: the growth was 70.4% in the test on HCT-15 colon; 92.9% in the test on HT29 colon; 110% with SNB-75 CNS; 95.3% in the test with SNB-19 CNS; 86.3% with PC-3 prostate; 91.6% in the test on SK-MEL-5 melanoma. For the same molecule, the growth in the test on UACC-62 melanoma was 94.8%; with LOX IMVI melanoma it was 82.3%; in the test on SK-MEL-28 melanoma, 101%; in the test on SK-MEL-2 melanoma, 97.9%; with SN12C renal, 90.9%; with UO-31 renal, 61.4%. Further, the growth in the test on TK-10 renal was 112%; with ACHN renal it was 92.3%; in the test on CAKI-1 renal, 79%; with A498 renal, 112%; in the test with MOLT-4 leukemia, 72.1%.
For `Nc1nc2c(c3ncncc13)C(c1cccc(C(F)(F)F)c1)Cc1ncncc1-2` (centres undefined), the growth with HCT-15 colon was 27%; in the test on HT29 colon, 9.73% (active); with SNB-75 CNS, 8.31% (active); in the test with SNB-19 CNS, 33.9%; with PC-3 prostate, 26.4%; in the test on UACC-62 melanoma it was 43.4%. Further, the growth in the test with LOX IMVI melanoma was 36.8%; in the test with SK-MEL-28 melanoma it was 63.7%; with SK-MEL-2 melanoma, 48.2%; in the test with EKVX NSCLC, 48%; with SN12C renal, 55.2%; with UO-31 renal, 51%. The growth is 50.6% in the test on TK-10 renal; 45% in the test on ACHN renal; 34.5% with CAKI-1 renal; -6.07% (active) with A498 renal; 13.5% in the test with CCRF-CEM leukemia; 29.2% in the test on MOLT-4 leukemia.
Take `C/C(=C\c1ccc2ccccc2c1)[N+](=O)[O-]`: the growth with HT29 colon is -9.28% (active); with SNB-75 CNS it was 78%; in the test on SNB-19 CNS, 90.6%; with U251 CNS, 72.7%; in the test on PC-3 prostate, 25.3%; in the test on SK-MEL-5 melanoma, 71.3%. Further, the growth in the test on UACC-62 melanoma is 78.2%; in the test with LOX IMVI melanoma it was -80.9% (active); with SK-MEL-28 melanoma it was 37%; with SK-MEL-2 melanoma it was 4.49% (active); in the test on SN12C renal it was 89.6%; with UO-31 renal, -80.1% (active). In addition, the growth in the test with TK-10 renal is -47% (active); in the test on ACHN renal it was -74.1% (active); in the test on CAKI-1 renal it was -79.2% (active); in the test on A498 renal, 103%; with CCRF-CEM leukemia it was -25.4% (active); in the test with MOLT-4 leukemia it was -1.16% (active).
As for `O=C(NC(=S)NNC(=S)NNc1ccccc1)c1ccccc1`, the growth was 54% in the test with HCT-15 colon; 81.2% in the test with HT29 colon; 4.67% (active) with SNB-75 CNS; 48% in the test with U251 CNS; 32.6% with PC-3 prostate; 25.4% with SK-MEL-5 melanoma. Further, the growth is 25.2% in the test with UACC-62 melanoma; 48.3% in the test on LOX IMVI melanoma; 59.3% in the test on SK-MEL-28 melanoma; 24.2% with SK-MEL-2 melanoma; 25.7% with SN12C renal; 54% in the test with UO-31 renal. For the same molecule, the growth with ACHN renal was 70.7%; in the test with A498 renal, 78.9%; in the test on MOLT-4 leukemia it was 39.3%.
For `COc1cc(OC)c(/C=C/c2ccc3ccccc3[n+]2C)c(OC)c1`, the growth with HCT-15 colon was 77.5%; with HT29 colon, 3.11% (active); with SNB-75 CNS, 11.2%; in the test on U251 CNS it was 13.3%; in the test on PC-3 prostate it was 10.7%; in the test on UACC-62 melanoma, 0.263% (active). Moreover, the growth in the test with LOX IMVI melanoma was -33.2% (active); in the test with SK-MEL-28 melanoma, 9.89% (active); in the test on SK-MEL-2 melanoma it was -4.21% (active); in the test with SN12C renal, 12.3%; in the test with UO-31 renal, 65.9%; with ACHN renal, 25.6%. Further, the results for the growth in the test on CAKI-1 renal, in the test on A498 renal and with MOLT-4 leukemia were 68.4%, 7.12% (active) and -50.3% (active), respectively.
